Molecules are shown by their SMILES. “And” between values parts separate entries of the source, which are not always exact repeats. Equal values may be shown once. Screen size: about 420,000 compounds; about 50,000 (12%) were called active. Not shown: some 26% with an inconclusive outcome. Calls come from the whole dose curve; as a rule, active = well fitted inhibition curve with a large enough effect; inconclusive = small, poorly fitted or top-dose-only effect; inactive = flat fitted curve, though single readings scatter. What follows is part of a selection rich in actives, with near analogues and random picks from the rest. A call without a number means that no potency is given here.
Potency is the fitted concentration of half-maximal effect.

A short description of this assay: qHTS for Inhibitors of human tyrosyl-DNA phosphodiesterase 1 (TDP1): qHTS in cells in presence of CPT. Note: nearly all actives have a fitted effect of over 55% in size. The conditions noted are these: chicken DT40 Tdp1-/-;hTDP1 cells + 20 nM CPT, ATP luminescence, 48 h; series mostly up to 46.2 µM. An excerpt:
Human tyrosyl-DNA phosphodiesterase 1 (TDP1) is a novel repair gene, and we propose to use it as a new target for anticancer drug development. TDP1 is not an essential protein, but under treatment with topoisomerase I poison (camptothecin: CPT), TDP1 works as a critical factor for cell survival. To directly identify novel TDP1 inhibitors active in a cellular environment, we have knocked-out the Tdp1 gene in chicken DT40 cells (Tdp1-/-) and generated a complemented counterpart cells that contains a stable transfection of the human TDP1 gene (Tdp1-/-;hTDP1 cells). For the primary screen, Tdp1-/-;hTDP1 cells will be exposed to small molecules in the presence or absence of CPT, and their growth kinetics will be evaluated after 48 hours by measuring ATP activity. […] The hit compounds will then be evaluated in the presence or absence of CPT using Tdp1-/- cells. […] In tertiary assays, biochemical gel-based assays will be used to assess whether the hit compounds specifically target TDP1. To this end, we have screened this cell line against the MLSMR in two primary screens. In one screen we add CPT and in the other we screen in the absence of CPT; this AID represents the screen where CPT was present. NIH Chemical Genomics Center [NCGC] NIH Molecular Libraries Probe Centers Network [MLPCN] MLPCN Grant: MH095538 Assay Submitter (PI): Yves Pommier, NCI
DT40-hTDP1 cells with 20 nM Camptothecin (add 20 microL of 1 mM CPT stock in 1 L of cell culture medium) were dispensed at 400 cells/5microL/well in tissue culture treated 1536-well white wall/solid bottom assay plates (Greiner Bio-One North America, NC, U.S.A.) using a Multidrop Combi 8 channel dispenser (Thermo Fisher, Waltham, MA, USA). 23 nL compounds and controls were transferred using the pin tool (Kalypsys, San Diego, CA, USA) to the assay plates. The assay plates were then incubated at 37 masculineC for a minimum 48 hr. Three microL of Cell Titer Glo solution was added to the plates and incubated at RT in dark for 30 min. Luminescence was read using ViewLux (Perkin Elmer) with 1 sec exposure slow speed, high gain and 2x binning.
On to `COc1cc(/C(=C/c2ccccc2)c2ccccc2)c2c(c1)oc1ccccc12`, for which the Potency result is “inactive”.

Take `Cc1cccc(NS(=O)(=O)c2ccc(C)c(C(=O)NCc3cccnc3)c2)c1`: the Potency result is “inactive”.

Turning to `Cc1ccc(Cc2cnc(N)s2)o1`, the Potency entry is “inactive”.

As to `Cc1oc(-c2ccccc2F)nc1CS(=O)CC(=O)NCCN1CCCCC1C` (configuration not stated), the Potency entry is “inactive”.

As for `CC(C)Cn1c(N)c(C(=O)COC(=O)CN2C(=O)C3CC=CCC3C2=O)c(=O)n(C)c1=O` (configuration not stated), the Potency was 16.4 µM (active).

Take `Cc1ccc(SCC(=O)c2sc(-c3ccccc3)nc2C)cc1`: the Potency entry is “inactive”.

Take `CC(C)c1cc(CN2CCOCC2)cc(C(C)C)c1O`: the Potency entry was “inactive”.

As to `CCOC(=O)c1cnc(SC)nc1Sc1ccc(Cl)cc1Cl`, the Potency result was “inactive”.

Regarding `CCOC(=O)c1c(NC(=O)CCl)sc(C(=O)N(CC)CC)c1C`, the Potency is 13 µM (active).

With `Cc1ccc(C(=O)NCC(=O)OCc2nnc(-c3ccccc3)o2)cc1`, the Potency result was “inactive”.

Consider `O=CNc1cc(-c2ccc(C(=O)N3CCOCC3)cc2)cn2c(-c3ccc(F)cc3)cnc12`, for which the Potency is 20.6 µM (active).

As for `COc1ccc(CCNC(=O)C2CCCN(S(=O)(=O)c3ccc(OC)cc3)C2)cc1` (configuration not stated), the Potency entry was “inactive”.

Take `CCCCn1c(N)c(N(CCC(C)C)C(=O)c2ccc(COc3ccccc3)o2)c(=O)[nH]c1=O`: the Potency entry was “inactive”.

For the molecule `COc1ccc(C(=O)Nc2ccc3nc(N4CCCCC4)cc(C)c3c2)cc1OC`, the Potency was 23.1 µM (active) and 20.6 µM (active).

For the molecule `C=Cc1ccc(C(=O)N2CCCC(CCC(=O)N3CCN(c4ccccn4)CC3)C2)cc1` (configuration not stated), the Potency entry was “inactive”.

For the molecule `Cc1ccc(OCCC(=O)Nc2ccc(S(=O)(=O)Nc3nccs3)cc2)cc1`, the Potency entry was “inactive”.

In the case of `Oc1ccc(Br)cc1/C=N/Nc1ccccn1`, the Potency was 1.64 µM (active).

`CC(C)c1c(C(=O)N/N=C/c2ccc(-c3ccccc3)cc2)nnn1-c1nonc1N`: the Potency entry is “inactive”.

In the case of `COc1ccc(C(C#N)Nc2ccc(C)cc2)cc1` (configuration not stated), the Potency result is “inactive”.

For the molecule `CN(CC(=O)Nc1ccccc1F)S(=O)(=O)c1ccc2c(c1)c(=O)n(C)c(=O)n2C`, the Potency result is “inactive”.

Regarding `O=C(CCS(=O)(=O)c1cc(Br)cc2c1N(C(=O)C1CC1)CC2)Nc1ccc(C(F)(F)F)cc1`, the Potency entry is “inactive”.

`Cc1nonc1NC(=O)c1oc2ccccc2c1C`: the Potency result was “inactive”.

Take `CCOc1ccc(NS(=O)(=O)c2ccc(N)cc2)nn1`: the Potency result was “inactive”.

As for `O=C(/C=C/c1ccc2c(c1)OCO2)NCc1ccc(F)cc1`, the Potency result was “inactive”.

Turning to `COc1ccccc1CCNC(=O)c1cnccn1`, the Potency result was “inactive”.

As for `CCC(=O)OCCNc1nc(-c2ccccc2)nc2ccccc12`, the Potency result is “inactive”.

With `CCOC(=O)/C(C#N)=C/c1cn(CCC(=O)O)nc1-c1ccc(Br)cc1`, the Potency result was “inactive”.

In the case of `COc1ccc(CNC(=O)C2CCN(C(=O)c3ccccc3)CC2)cc1`, the Potency entry was “inactive”.

As for `Cc1nn(-c2ccccc2)nc1C(=O)OCC(=O)N1CCCCC1C` (configuration not stated), the Potency result is “inactive”.

`COc1ccc(Nc2oc(-c3ccccc3Cl)nc2C#N)cc1`: the Potency was 2.91 µM (active).

With `CC(=O)NCCC(=O)Nc1nc(-c2ccc3c(c2)OCCO3)cs1`, the Potency entry is “inactive”.

Regarding `COc1ccc(SCc2cc(=O)c3ccc(C)c(C)c3[nH]2)cc1`, the Potency entry is “inactive”.

Regarding `Cc1ccccc1NC(=O)Cc1nc(COC(=O)c2ccc(C(F)(F)F)cc2)cs1`, the Potency entry was “inactive”.

Regarding `Cc1ccc(C(=O)NNC(=O)OC(C)(C)C)c(Cl)c1`, the Potency result was “inactive”.

Regarding `O=C(c1ccc(N2CCCC2=O)cc1)N1CCN(c2ccc(C(F)(F)F)cc2[N+](=O)[O-])CC1`, the Potency is 3.66 µM (active).

Consider `O=C(CCc1cn(Cc2ccc(F)cc2)c2ccccc12)NC1CCCCC1`, for which the Potency entry was “inactive”.

Regarding `COc1cc(C=NC2CCCCC2)ccc1O`, the Potency entry is “inactive”.

On to `O=c1[nH]nc(SCCS(=O)(=O)c2ccc(F)cc2)n1-c1ccccc1C(F)(F)F`, for which the Potency is 23.1 µM (active).

Take `CCc1ccccc1NC(=O)Cc1cn(C)c2ccccc12`: the Potency result was “inactive”.

For `Nc1ccccc1C(=O)NC1CCCCNC1=O` (configuration not stated), the Potency entry is “inactive”.

For `CCCc1ccc(C(=O)[C@@H]2[C@@H](C(C)=O)N3c4ccc(F)cc4C=C[C@@H]3[C@@]23C(=O)Nc2ccccc23)cc1`, the Potency was 23.1 µM (active).

With `CCC(=O)c1ccc(OCC(=O)Nc2ccc(N3CCCCC3)cc2)cc1`, the Potency entry was “inactive”.

Consider `O=C(N/N=C/c1ccc(Cl)c(Cl)c1)c1ccc2nc[nH]c2c1`, for which the Potency result is “inactive”.

For the molecule `O=C(CN1C(=O)C2C3CCC(C3)C2C1=O)Oc1ccc2ccccc2c1` (configuration not stated), the Potency entry is “inactive”.

Consider `O=c1cc(-c2ccccc2)nc(N2CCCCC2)[nH]1`, for which the Potency entry was “inactive”.

Take `COCCNS(=O)(=O)c1cc(-c2nn3c(C)nnc3c3ccccc23)ccc1C`: the Potency result is “inactive”.

Turning to `CC(C)N1CCc2c(sc(NC(=O)Cc3ccccc3)c2C#N)C1`, the Potency entry is “inactive”.

`CCOc1ccc(C(=O)c2cn(Cc3ccc(F)cc3)c3ccc(F)cc3c2=O)cc1`: the Potency was 18.4 µM (active).

Regarding `O=C(COC(=O)c1cccs1)Nc1ccccc1Cl`, the Potency result is “inactive”.

In the case of `O=C(C1CC1)N1N=C2CCCCC2C1(O)C(F)(F)F` (configuration not stated), the Potency entry is “inactive”.

As to `COc1ccc2c(c1OC)C(=O)N(c1ccc(O)cc1)C2`, the Potency entry was “inactive”.

For the molecule `O=C(Cn1cnc2cc([N+](=O)[O-])ccc2c1=O)NC(=O)NCc1ccccc1`, the Potency result was “inactive”.

The values are drawn from PubChem BioAssay AID686979 (National Center for Advancing Translational Sciences (NCATS), 2013).
